In PubChem BioAssay AID1159580 (chemical genetic matrix, 2015):
Among all 5,500 compounds or so, about 2,000 (36%) were called active. About 18% were inconclusive and are not listed. Rule as the data show it: active = normalized growth mostly below about 0.91 (no sharp cut-off); inconclusive = no clear call, values can overlap the other calls; inactive = mostly above about 0.92. Some of the results follow.

Assay: chemical genetic growth profiling, strain panel (AID 1159580);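 also: tested at 20 µM; growth read once vehicle control cultures reached saturation at 30 °C; 1 = growth at the plate median or of vehicle wells; lower values mean less growth of the strain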
Details: growth OD

Measured: normalized growth

O=C(O)COc1ccc(Cl)cc1Cl
inactive: S. cerevisiae deletion strains, locus YJR043C, strain POL32, hits give low values 1.02 | S. cerevisiae deletion strains, locus YJR075W, strain HOC1, hits give low values 1.02 | S. cerevisiae deletion strains, locus YKL009W, strain mrt4, hits give low values 1.04 | S. cerevisiae deletion strains, locus YKL068W, hits give low values 1.01 | S. cerevisiae deletion strains, locus YKL085W, strain MDH1 (second series), hits give low values 1.01 | S. cerevisiae deletion strains, locus YKL085W, strain MDH1, hits give low values 1.01 | S. cerevisiae deletion strains, locus YKL160W, strain elf1, hits give low values 0.996 | S. cerevisiae deletion strains, locus YKL190W, strain CNB1, hits give low values 1.02 | S. cerevisiae deletion strains, locus YKR001C, strain vps1, hits give low values 1.04 | S. cerevisiae deletion strains, locus YKR026C, strain gcn3, hits give low values 0.988 | S. cerevisiae deletion strains, locus YKR091W, strain srl3, hits give low values 0.999 | S. cerevisiae deletion strains, locus YLL001W, strain dnm1, hits give low values 1 | S. cerevisiae deletion strains, locus YLL026W, hits give low values 0.988 | S. cerevisiae deletion strains, locus YLL041C, strain sdh2, hits give low values 0.995 | S. cerevisiae deletion strains, locus YLR027C, strain aat2, hits give low values 0.993 | S. cerevisiae deletion strains, locus YLR039C, strain RIC1, hits give low values 1.04 | S. cerevisiae deletion strains, locus YLR058C, strain SHM2, hits give low values 1.01 | S. cerevisiae deletion strains, locus YLR102C, strain apc9, hits give low values 1.03 | S. cerevisiae deletion strains, locus YLR221C, strain rsa3, hits give low values 0.989 | S. cerevisiae deletion strains, locus YLR258W, strain gsy2, hits give low values 0.994 | S. cerevisiae deletion strains, locus YLR262C, strain YPT6 (second series), hits give low values 0.996 | S. cerevisiae deletion strains, locus YLR262C, strain YPT6, hits give low values 1.08 | S. cerevisiae deletion strains, locus YLR268W, strain sec22, hits give low values 1.02 | S. cerevisiae deletion strains, locus YLR320W, strain mms22, hits give low values 0.991 | S. cerevisiae deletion strains, locus YLR330W, strain CHS5, hits give low values 1.01 | S. cerevisiae deletion strains, locus YLR342W, strain FKS1 (second series), hits give low values 1.03 | S. cerevisiae deletion strains, locus YLR342W, strain FKS1, hits give low values 1 | S. cerevisiae deletion strains, locus YLR357W, strain rsc2, hits give low values 0.989 | S. cerevisiae deletion strains, locus YLR370C, strain arc18, hits give low values 0.994 | S. cerevisiae deletion strains, locus YLR371W, strain rom2, hits give low values 1.03 | S. cerevisiae deletion strains, locus YLR384C, strain iki3, hits give low values 0.997 | S. cerevisiae deletion strains, locus YLR418C, strain cdc73, hits give low values 1.06 | S. cerevisiae deletion strains, locus YML016C, strain PPZ1, hits give low values 1.01 | S. cerevisiae deletion strains, locus YML032C, strain rad52, hits give low values 1.04 | S. cerevisiae deletion strains, locus YML120C, strain ndi1, hits give low values 0.989 | S. cerevisiae deletion strains, locus YML124C, strain tub3, hits give low values 1.02 | S. cerevisiae deletion strains, locus YMR058W, strain fet3, hits give low values 0.999 | S. cerevisiae deletion strains, locus YMR078C, strain ctf18, hits give low values 1.02 | S. cerevisiae deletion strains, locus YMR125W, strain sto1, hits give low values 0.993 | S. cerevisiae deletion strains, locus YMR129W, hits give low values 0.996 | S. cerevisiae deletion strains, locus YMR205C, strain PFK2, hits give low values 0.984 | S. cerevisiae deletion strains, locus YMR223W, strain ubp8, hits give low values 1.03 | S. cerevisiae deletion strains, locus YMR231W, strain pep5, hits give low values 0.992 | S. cerevisiae deletion strains, locus YMR263W, strain SAP30, hits give low values 1.01 | S. cerevisiae deletion strains, locus YMR307W, strain GAS1, hits give low values 1.04 | S. cerevisiae deletion strains, locus YNL067W, strain RPL9B, hits give low values 1.02 | S. cerevisiae deletion strains, locus YNL071W, strain lat1, hits give low values 1.01 | S. cerevisiae deletion strains, locus YNL128W, strain TEP1, hits give low values 1.02 | S. cerevisiae deletion strains, locus YNL153C, strain GIM3, hits give low values 0.993 | S. cerevisiae deletion strains, locus YNL209W, strain ssb2, hits give low values 1 | S. cerevisiae deletion strains, locus YNL233W, strain BNI4, hits give low values 1.03 | S. cerevisiae deletion strains, locus YNL248C, strain rpa49, hits give low values 0.989 | S. cerevisiae deletion strains, locus YNL250W, strain rad50, hits give low values 1.02 | S. cerevisiae deletion strains, locus YNL271C, strain bni1, hits give low values 1.02 | S. cerevisiae deletion strains, locus YNL298W, strain CLA4, hits give low values 1.04 | S. cerevisiae deletion strains, locus YNL307C, strain MCK1, hits give low values 1.03 | S. cerevisiae deletion strains, locus YNL322C, strain KRE1 (second series), hits give low values 0.994 | S. cerevisiae deletion strains, locus YNL322C, strain KRE1, hits give low values 1.01 | S. cerevisiae deletion strains, locus YNR049C, strain mso1, hits give low values 0.993 | S. cerevisiae deletion strains, locus YNR052C, strain pop2, hits give low values 1.03 | S. cerevisiae deletion strains, locus YOL006C, strain TOP1, hits give low values 1.08 | S. cerevisiae deletion strains, locus YOL012C, strain htz1 1.3 | S. cerevisiae deletion strains, locus YOL147C, strain pex11, hits give low values 1.02 | S. cerevisiae deletion strains, locus YOR001W, strain rrp6, hits give low values 0.993 | S. cerevisiae deletion strains, locus YOR061W, strain CKA2, hits give low values 1.01 | S. cerevisiae deletion strains, locus YOR069W, strain VPS5, hits give low values 1.01 | S. cerevisiae deletion strains, locus YOR070C, strain gyp1, hits give low values 1 | S. cerevisiae deletion strains, locus YOR080W, strain dia2, hits give low values 0.996 | S. cerevisiae deletion strains, locus YOR083W, strain WHI5, hits give low values 0.998 | S. cerevisiae deletion strains, locus YOR106W, strain vam3, hits give low values 0.994 | S. cerevisiae deletion strains, locus YOR136W, strain idh2, hits give low values 1.02 | S. cerevisiae deletion strains, locus YOR144C, strain elg1, hits give low values 1.02 | S. cerevisiae deletion strains, locus YOR184W, strain ser1, hits give low values 1.03 | S. cerevisiae deletion strains, locus YOR265W, strain rbl2, hits give low values 0.992 | S. cerevisiae deletion strains, locus YOR270C, strain vph1, hits give low values 1.01 | S. cerevisiae deletion strains, locus YOR290C, strain snf2, hits give low values 1 | S. cerevisiae deletion strains, locus YOR316C, strain cot1, hits give low values 1.03 | S. cerevisiae deletion strains, locus YPL051W, strain arl3, hits give low values 0.993 | S. cerevisiae deletion strains, locus YPL055C, strain LGE1, hits give low values 1.03 | S. cerevisiae deletion strains, locus YPL078C, strain atp4, hits give low values 0.999 | S. cerevisiae deletion strains, locus YPL106C, strain sse1, hits give low values 0.983 | S. cerevisiae deletion strains, locus YPL240C, strain hsp82, hits give low values 0.993 | S. cerevisiae deletion strains, locus YPL241C, strain CIN2, hits give low values 1.01 | S. cerevisiae deletion strains, locus YPR119W, strain clb2, hits give low values 1.01 | S. cerevisiae deletion strains, locus YPR141C, strain kar3, hits give low values 1.03 | S. cerevisiae deletion strains, locus YPR163C, strain tif3, hits give low values 1.02 | S. cerevisiae deletion strains, locus YPR167C, strain met16, hits give low values 1.03 | S. cerevisiae deletion strains, strain wtn01, hits give low values 1.02 | S. cerevisiae strains, strain wild type, hits give low values 1.01
